TDP1 cell CPT – DT40-hTDP1 cell growth loss with CPT; chicken DT40 Tdp1-/-;hTDP1 cells + 20 nM CPT, ATP luminescence, 48 h; Potency, µM (top dose mostly 46.2 µM), inactives show at the top dose activity change, negative = growth inhibition, most hits filed as inhibitors; 420,000 compounds, 12% hits; note: potency is the fitted concentration of half-maximal effect; nearly all actives have a fitted effect of over 55% in size
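Cell growth measured by CellTiter-Glo luminescence after a minimum 48 h, 37 C compound exposure with 20 nM CPT in Tdp1-knockout DT40 cells stably expressing hTDP1, seeded 400/well; qHTS titration format.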
CtBP-E1A blk – inhibitors of CtBP/E1A interaction. AlphaScreen GST-E1A/His-CtBP binding, 1536-well; hits give low values. activity change, % (test concentration not listed). 340,000 compounds, 0.49% hits. AID 651724; in the data active = activity change below about -65%; inconclusive = mostly about -30% to -63%
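Protein mix (5X: 125 nM each GST-E1A, His-CtBP) was incubated with pinned compound 2 h at 37 deg C in dark, in 50 mM Tris pH 8.0 buffer with 300 mM NaCl. Glutathione donor and nickel acceptor beads followed; AlphaScreen signal read after 1 h.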
TDP1 inh – blocks human tyrosyl-DNA phosphodiesterase 1. Q9NUW8. recombinant TDP1, AlphaScreen DNA substrate cleavage. Potency, µM (series often up to 130 µM), inactives show top-dose activity change, negative = inhibition, most hits filed as inhibitors. 350,000 compounds, 0.28% hits. AID 485290; note: potency is the fitted concentration of half-maximal effect; nearly all actives have a fitted effect of over 40% in size
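Compounds were preincubated with Tdp1 (1 nM final) for 15 min at room temperature before substrate (15 nM final) started a 5 min reaction; beads (10 ug/ml final) were then added for 10 min before AlphaScreen detection.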
Six1-Eya2 inh – Six1/Eya2 interaction inhibition; 360,000 compounds, 0.56% hits; AlphaScreen GST-Six1/His-Eya2 binding, biochemical; hits give low values; Q15475+O00167; activity change, % (no concentration beside the values); AID 651725; in the data active = activity change below about -65%; inconclusive = mostly about -30% to -63%
Target sequence (O00167 whole entry, looked up): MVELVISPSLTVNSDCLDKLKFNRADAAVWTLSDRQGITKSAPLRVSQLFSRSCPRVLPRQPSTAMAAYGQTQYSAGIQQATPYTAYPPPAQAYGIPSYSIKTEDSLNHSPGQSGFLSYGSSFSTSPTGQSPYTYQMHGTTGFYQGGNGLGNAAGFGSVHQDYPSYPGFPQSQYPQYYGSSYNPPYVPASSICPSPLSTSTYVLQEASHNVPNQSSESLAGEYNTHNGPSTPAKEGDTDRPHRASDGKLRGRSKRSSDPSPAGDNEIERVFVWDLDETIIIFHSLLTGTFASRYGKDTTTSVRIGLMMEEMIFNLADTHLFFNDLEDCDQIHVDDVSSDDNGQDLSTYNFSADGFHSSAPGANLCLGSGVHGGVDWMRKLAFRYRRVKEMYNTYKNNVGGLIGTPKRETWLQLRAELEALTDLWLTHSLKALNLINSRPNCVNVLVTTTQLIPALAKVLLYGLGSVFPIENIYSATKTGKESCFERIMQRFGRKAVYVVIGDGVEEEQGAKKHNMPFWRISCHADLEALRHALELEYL
Target sequence (Q15475 whole entry, looked up): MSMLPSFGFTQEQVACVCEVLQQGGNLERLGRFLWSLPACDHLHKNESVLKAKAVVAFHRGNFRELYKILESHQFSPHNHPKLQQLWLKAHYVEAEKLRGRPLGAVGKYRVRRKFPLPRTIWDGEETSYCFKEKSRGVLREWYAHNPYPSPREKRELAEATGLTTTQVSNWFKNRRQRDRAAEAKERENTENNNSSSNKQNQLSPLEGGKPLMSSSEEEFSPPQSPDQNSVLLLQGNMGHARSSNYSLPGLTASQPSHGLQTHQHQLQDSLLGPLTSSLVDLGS
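Compounds are tested against tagged Six1 and Eya2 proteins bridged by glutathione donor and nickel acceptor beads; after a one-hour incubation at 37 °C without light, AlphaScreen emission is recorded.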
IL1B secr inh – inflammasome signaling inhibition, IL-1 beta readout | THP-1 LPS/ATP IL-1B secretion, AlphaLISA, 16 h; hits give low values | 360,000 compounds, 4.7% hits | activity change, % at 57.5 µM; in the data active = activity change below about -50%; inconclusive = mostly about -30% to -49%
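Secreted IL-1B measured by AlphaLISA bead assay after 16 h compound exposure of THP-1 cells; compounds (final up to 57.5 uM) added 1 h before LPS (250 ng/mL) and ATP (1.25 mM) stimulation; lower signal means less secretion.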
TDP1 cell noCPT – qHTS for Inhibitors of human tyrosyl-DNA phosphodiesterase 1 (TDP1): qHTS in cells in absence of CPT. DT40 Tdp1-/- hTDP1 cells, no CPT, ATP luminescence, 48 h. Potency, µM (highest dose often 46.2 µM), without a hit: at the top dose activity change, negative = growth inhibition, actives largely listed as inhibitors. 420,000 compounds, 15% hits; note: potency is the fitted concentration of half-maximal effect; nearly all actives have a fitted effect of over 55% in size
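Growth of hTDP1-complemented DT40 Tdp1-knockout cells is measured by ATP luminescence after at least 48 hr compound exposure at 37 °C, with DMSO substituting for the 20 nM CPT used in the parallel screen.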
* marks the source's active call; other numbers are inactive results; ? = inconclusive; . = not tested or not shown; [ ] = another dose, or the depositor's remark. Hits are enriched below; roughly 18% of the tested compounds scored in any of these assays. Unless noted, calls come from the whole dose curve; as a rule, active = well fitted curve in the direction sought with a large enough effect; inconclusive = small, poorly fitted or top-dose-only effect, or another doubt; inactive = no such curve, though single readings can be large; an effect the other way counts as inactive or inconclusive. % is set by controls: 0 for no effect and ±100 for the full control effect.

SMILES | TDP1 cell CPT | CtBP-E1A blk | TDP1 inh | Six1-Eya2 inh | IL1B secr inh | TDP1 cell noCPT
Cc1ccc(CNC(=O)CN2C(=O)C3(SCC(=O)N3c3ccc(F)cc3)c3ccccc32)cc1 (stereo not drawn) | ? | . | 5% | . | . | ?
CCOC(=O)C1=C(C)C/C(=N\NC(=O)c2ccccc2O)CC1 | 8.2µM* | -20 | 4% | -11 | 1 | ?
COc1cc2sc(-c3ccccc3OC)c(-c3ccc(OCCN4CCOCC4)cc3)c2cc1OC | ? | -25 | 6%[56.1 µM] | ? | -23 | ?
Cc1ccc(C=Nc2ccccc2C(N)=O)s1 | 4.1µM* | 0 | 5% | 14 | 30 | 3.7µM*
CC(C)(C)OC(=O)N1CCC[C@H]1c1nnc(SCc2ccc(Cl)cc2Cl)o1 | ? | -1 | 1% | 13 | ? | 15µM*
CCCOc1cccc(NC(=O)c2c(-c3ccccc3)noc2C)c1 | -28% | 9 | 7% | 8 | -26 | ?
O=C(NCc1ccc(F)cc1)c1c2c(nc3ccccc13)CCC2 | ? | -2 | -8% | 0 | 12 | ?
CCc1ccc(CCC(=O)N2CCN(S(=O)(=O)c3ccc(Br)cc3)CC2)cc1 | ? | 1 | . | -3 | -7 | 18µM*
CCCn1nc(Oc2nc(N(C)C)nc(N(C)C)n2)ccc1=O | 9% | -1 | 0% | -11 | 54 | -18%
CCCN(CC(=O)Nc1ccc(F)c(F)c1F)CC(=O)Nc1c(Cl)cccc1Cl | 10µM* | 11 | 3% | 4 | -1 | 4.1µM*
CC1CCN(C(=O)C(C)NCc2ccc(F)cc2)CC1 (stereo not drawn) | ? | 12 | . | -4 | 11 | 21µM*
Cc1cc(C)c2c(C(C)(C)C)nn(-c3ccccc3)c2n1 | ? | . | . | 30 | 18 | ?
CCOC(=O)c1ccc(NC(=O)c2cccc(C)c2[N+](=O)[O-])cc1 | 2% | 1 | 5% | 5 | 0 | -20%
O=C(CCc1nnc(CCCCc2ccccc2)o1)NCCc1cccnc1 | -2% | 23 | -1% | 0 | 1 | -12%
C=CCNC(=S)NNC(=O)C(CCCC)CC(C)(C)O (stereo not drawn) | 8.2µM* | 1 | -2% | 3 | 0 | 7.3µM*
C[C@H](CO)N1C[C@H](C)[C@@H](CN(C)S(=O)(=O)c2ccc(F)cc2)Oc2ccc(NC(=O)CCN3CCOCC3)cc2C1=O | 6% | 6 | 3% | 3 | 4 | 0%
CCN1CCOC(=O)C1CC(=O)Nc1cc(C)ccc1OC (stereo not drawn) | 5.2µM* | . | 1% | . | . | 2.6µM*
CCOC(=O)c1ccc(N2C(=O)c3n[nH]c(-c4ccco4)c3C2c2cccc(F)c2)cc1 (stereo not drawn) | 18µM* | . | 5% | . | . | 21µM*
COc1ccc(-c2csc(NC3OC(=O)c4c3ccc(OC)c4OC)n2)cc1OC (stereo not drawn) | 9.2µM* | -6 | 3% | -1 | . | 15µM*
S=c1[nH]c(-c2ccccc2)cn1/N=C/c1ccncc1 | -1% | -6 | 11% | 17 | -9 | -22%
C[C@@H]1CC2=C(C(=O)OC(C)(C)O2)[C@H](c2ccc(Cl)cc2)O1 | -24% | -1 | . | -3 | 29 | ?
CCOc1ccc(S(=O)(=O)N2CCCC(C(=O)NCc3cccnc3)C2)cc1C (stereo not drawn) | ? | 5 | 7% | 1 | 15 | 26µM*
CCOC(=O)c1cc2c(=O)n3cccc(C)c3nc2n(CCCOC)c1=NC(=O)c1cccnc1 | -28% | -3 | 1% | 2 | ? | 23µM*
COc1cccc(-c2nc(CS(=O)(=O)CC(=O)NCCc3ccccc3)c(C)o2)c1 | ? | -1 | -7% | 0 | 0 | -17%
NC(=O)c1ccsc1NC(=O)c1coc2ccccc2c1=O | ? | -9 | -2% | 5 | -3 | 29µM*
SMILES | TDP1 cell CPT | CtBP-E1A blk | TDP1 inh | Six1-Eya2 inh | IL1B secr inh | TDP1 cell noCPT
Cc1cc(C)c(C(N)=O)c(SCC(=O)c2cc(C)c(C)cc2C)n1 | -27% | 6 | 2% | 0 | 12 | -26%
O=C(O)c1oc2ccccc2c1CSCc1ccccc1 | -17% | -1 | 1% | -16 | 2 | ?
O=C(Nc1ccccc1F)Nc1cc(Cl)ccc1-n1cncn1 | -10% | -18 | -5%[0.0935 µM] | -1 | -3 | ?
COc1ccc(NC(=O)Nc2ccc(OC)cc2)cc1 | -17% | 11 | 4% | 4 | 3 | 0%
O=C(Nc1ccc(OC(F)(F)F)cc1)N1CCN(c2ccnc3cc(Cl)ccc23)CC1 | 4.6µM* | -1 | 3% | 9 | ? | 5.2µM*
CC(=O)N1c2ccc(S(=O)(=O)N3CCC(C(=O)Nc4cccc(C)c4C)CC3)cc2CC1C (stereo not drawn) | ? | 1 | 1% | -2 | -1 | -18%
COc1ccc(-c2cc(C(=O)Nc3cc(S(N)(=O)=O)ccc3C)c3ccccc3n2)cc1OC | ? | 6 | . | 4 | -6 | 23µM*
COc1ccc(OCCNC(=O)c2ccc3nc(C)c(N(C)C(=O)CCc4ccccc4)n3c2)cc1 | 23µM* | 2 | . | 1 | -10 | ?
O=C(Nc1nc(-c2ccccn2)cs1)c1cc(Cl)ccc1[N+](=O)[O-] | 0.82µM* | ? | 12% | -91* | 58 | 1.5µM*
Cc1ccc2nc(CCc3ccc(N)cc3)[nH]c2c1 | 4% | 0 | . | -19 | 10 | 0%
Cc1cccc(CSCc2ccc(C(=O)NC3CCCC3)o2)c1 | 0% | 3 | -3% | 3 | 23 | 14%
CC12CC3(O)OC(O1)C1(COC(=O)c4ccccc4)[C@@H]3CC21O[C@@H]1O[C@H](CO)[C@@H](O)[C@H](O)[C@H]1O | . | . | 2% | . | . | .
CCCCn1c(=NC(=O)c2cccnc2)c(C#N)cc2c(=O)n3cccc(C)c3nc21 | -3% | -15 | -2% | 0 | 19 | ?
O=C1C=C(NCCO)C(=O)c2cnccc21 | . | . | 3% | . | . | .
COc1ccc(Cl)cc1NC(=O)Nc1ccccc1C(N)=O | 18µM* | . | 4% | -2 | 20 | 8.2µM*

Screens deposited in PubChem by National Center for Advancing Translational Sciences (NCATS).
